Bioassay records: PubChem BioAssay, National Center for Advancing Translational Sciences (NCATS)
Rab9 promoter act = qHTS Assay for Rab9 Promoter Activators | Huh7 Rab9 promoter-luciferase reporter, luminescence, 24 h | Potency, µM (series often up to 9.22 µM), for the others: top-dose activation, negative = inhibition, actives largely listed as activators | hit rate 2.8% among 320,000; note: % of control where 0% means no effect; nearly all actives have a fitted effect of over 60% in size
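Luciferase signal after 10 min detection reagent at ambient indicates Rab9 promoter upregulation; stably transfected Huh7 cells were treated 24 h with compound in DMSO at 37 °C, 5% CO2.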
FLuc counter = qHTS profiling assay for firefly luciferase inhibitor/activator using purifed enzyme and Km concentrations of substrates (counterscreen for miR-21 project). Luciferin 4-monooxygenase (Photinus pyralis), P08659. purified FLuc, Km substrates, luminescence inhibition. Potency, µM (titrated, usually from 57.5 µM), inactives show at the highest dose activity change, negative = inhibition, actives largely listed as inhibitors. hit rate 6.9% among 360,000. AID 588342, 2011;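 note: plate controls were vehicle for no effect and reference inhibitor for full effect; nearly all actives have a fitted effect of over 55% in size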
Target sequence (P08659 whole entry, looked up): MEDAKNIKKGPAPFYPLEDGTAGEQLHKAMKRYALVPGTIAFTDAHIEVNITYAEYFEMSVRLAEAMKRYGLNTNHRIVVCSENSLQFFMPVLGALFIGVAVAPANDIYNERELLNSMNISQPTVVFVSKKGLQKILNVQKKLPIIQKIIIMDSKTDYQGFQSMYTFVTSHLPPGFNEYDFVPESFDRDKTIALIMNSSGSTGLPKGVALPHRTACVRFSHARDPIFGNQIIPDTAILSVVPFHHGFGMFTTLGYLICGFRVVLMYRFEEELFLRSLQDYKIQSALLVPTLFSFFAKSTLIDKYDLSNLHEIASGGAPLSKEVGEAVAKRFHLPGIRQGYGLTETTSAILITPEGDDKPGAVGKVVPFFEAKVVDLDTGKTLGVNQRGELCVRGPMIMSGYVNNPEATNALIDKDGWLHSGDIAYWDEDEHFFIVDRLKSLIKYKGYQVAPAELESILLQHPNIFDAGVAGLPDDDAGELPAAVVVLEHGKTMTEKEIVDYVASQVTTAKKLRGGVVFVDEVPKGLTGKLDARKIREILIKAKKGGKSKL
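Purified P. pyralis luciferase (10nM final) with 10uM D-luciferin and 10uM ATP (Km levels) in 50mM Tris acetate pH 7.5, 10mM Mg acetate, 0.01% Tween-20, 0.05% BSA; qHTS 6-point titration, ~60 µM downward; luminescence read.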
SMN2 splice up = qHTS Assay for Enhancers of SMN2 Splice Variant Expression. HEK293 SMN2-luciferase splicing reporter, luminescence, 30-36 h. Potency, µM (top dose mostly 46.1 µM), without a hit: at the highest dose activity change, positive = activation, actives largely listed as activators. hit rate 2.8% among 210,000. AID 1458, 2008; note: % of control where 0% means no effect; nearly all actives have a fitted effect of over 55% in size
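HEK293 cells carry an SMN2 […]–luciferase reporter in which exon 7 inclusion puts luciferase in frame. Cells were plated 10-12 h before compound addition, then incubated 30-36 h at 37C. ONE-Glo luminescence was read; sodium butyrate at 4.5 mM final served as control.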
NPC1 promoter act = qHTS Assay for NPC1 Promoter Activators | hit rate 2.4% among 320,000 | Huh7 NPC1 promoter luciferase reporter, 24 h | Potency, µM (series often up to 9.22 µM), for the others: at the top dose activation, actives largely listed as activators | AID 485313, 2010; note: % of control where 0% means no effect; nearly all actives have a fitted effect of over 60% in size
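NPC1 promoter–luciferase Huh7 cells; 24 h compound; luminescence.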
ELG1 genotox = qHTS screen for small molecules that induce genotoxicity in human embryonic kidney (HEK293T) cells expressing luciferase-tagged ELG1; hit rate 1.3% among 330,000; Potency, µM (series often up to 46 µM), for inactives: at the highest dose activity change, positive = activation, most hits filed as activators; HEK293T ELG1-luciferase reporter, luminescence, 16 h; note: % of control where 0% means no effect; nearly all actives have a fitted effect of over 60% in size
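Cells (2,000/well) expressing the ELG1-luciferase fusion are dosed by pin tool and kept 16 hr at 37 °C, 5% CO2. Signal comes from ONE-Glo luciferase reagent after 30 min at room temperature.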
Luc counter = Counterscreen for Luciferase (Kinase-Glo TM) Inhibition. Kinase-Glo luciferase, ATP luminescence, 8 min. hit rate 0.28% among 200,000. Potency, µM (titrated, usually from 38.3 µM), inactives show top-dose activity change, negative = inhibition, usual class: inhibitors. AID 1379, 2008. Luciferin 4-monooxygenase (Photuris pensylvanica), Q27757; note: % is set by controls: 0 for no effect and ±100 for the full control effect; nearly all actives have a fitted effect of over 60% in size
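Recombinant Kinase-Glo luciferase, 10 uM ATP (linear range), luciferin; imidazole pH 7.2 / KCl / MgCl2 / Tween / BSA buffer; 8 min RT; luminescence.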
An asterisk follows results filed as active; ? = inconclusive; . = not tested or not shown; [ ] = dose if it differs, or a comment. Shown are actives, neighbours in structure and some others; about 7.3% of the full set was active somewhere. Calls come from the whole dose curve; as a rule, active = well fitted curve in the direction sought with a large enough effect; inconclusive = small, poorly fitted or top-dose-only effect, or another doubt; inactive = no such curve, though single readings can be large; an effect the other way counts as inactive or inconclusive. Potency is the fitted concentration of half-maximal effect.

SMILES | Rab9 promoter act | FLuc counter | SMN2 splice up | NPC1 promoter act | ELG1 genotox | Luc counter
CCc1cccc(NC(=O)CSc2nc3ccccc3nc2N2CCCCC2)c1 | . | -1% | 0.5µM* | . | . | .
O=C(COc1ccc(Br)cc1)N1CCc2ccccc21 | 2.8µM* | 9.5µM* | . | ? | ? | .
CC(C)(C)NC(=O)CSc1nc2ccc(NC(=O)CSc3nnc(N)s3)cc2s1 | -3% | 12µM* | -24% | -5% | -1% | -2%
O=C(N1CCN(c2ccccn2)CC1)C(Cl)(Cl)Cl | 14% | -14% | 4µM* | 6% | 1% | -6%
CC1Oc2ccccc2C=C1/C=N/NC(=O)c1ccccc1 (stereo unspecified) | 2.5µM* | 6µM* | 14µM* | ? | ? | -2%
C=CCn1c(NCc2ccccc2OC)nc2ccccc21 | 15% | ? | . | 0% | 5% | .
CC1CCc2sc(C(=O)NNC(=S)NC3CC3)cc2C1 (stereo unspecified) | 1.1µM* | -16% | . | ? | 2% | .
CCN(CC)c1ccc(-c2nn3c(-c4cccnc4)nnc3s2)cc1 | -20% | 21µM* | 2% | -23% | -7% | -1%
CCOc1ccc(C(=O)Nc2ccc(Cl)cn2)cc1Cl | 2.5µM* | 4.8µM* | ? | 2.5µM* | ? | 1%
CC(C)(C)C(=O)Nc1cccc(-c2cn3cccnc3n2)c1 | . | -3% | . | . | . | .
Cc1c(NC(=O)Nc2cccs2)cccc1[N+](=O)[O-] | -9% | -17% | -34% | -25% | -10% | 0%
COc1cccc(NC(=O)Nc2ccncc2)c1 | 18% | ? | . | -1% | -2% | -6%
O=C(NN1CCCCC1)c1cccc(COc2ccc(Cl)cc2)c1 | 3.5µM* | 4.8µM* | 14µM* | ? | ? | 1%
Cc1c(Cl)cccc1NC(=O)Cn1c(=O)n(Cc2ccco2)c(=O)c2sc3ccccc3c21 | . | 0% | 3% | . | . | .
O=[N+]([O-])c1ccc(C2=Nc3cc(Cl)ccc3OC2)cc1 | 21% | 15µM* | -2% | 21% | 17% | 2%
CC1CN(C(=O)N2CCC(C(=O)NC3CCCCCC3)CC2)c2cc(Cl)ccc2O1 (stereo unspecified) | . | -1% | . | . | . | .
Cn1c(CCN2CCCCC2)nc2cc(NC(=O)Nc3ccccc3)ccc21 | -1% | -3% | . | -2% | 13% | .
O=C(c1ccccc1-c1nc2ccccc2[nH]1)N1CCCCC1 | 1% | 3% | 8% | 0% | -1% | -1%
Cc1ccc(C)c(Nc2c(F)c(F)c(F)c(F)c2C(=O)O)c1 | -2% | 15µM* | -2% | 0% | 5% | 3%
CC(=C\c1ccccc1)/C=C1/SC(=S)N(CCC(=O)O)C1=O | -4%[1.84 µM] | 21µM* | . | -2% | 4% | .
CCCc1cc(C(=O)Nc2ccc(F)c(Cl)c2)no1 | 0% | 5.4µM* | . | 1% | ? | .
COc1ccccc1C(=O)Nc1nsc(-c2ccccc2)n1 | 1.6µM* | 4.3µM* | . | ? | ? | .
CC(=O)Nc1ccc2c(c1)OCO2 | 1% | -2% | 6% | -3% | -1% | 1%
Cc1nc(-c2cccc(NC(=O)c3ccc(Br)o3)c2)cs1 | -2% | ? | . | 12% | -11% | .
S=c1[nH]ncn1/N=C/c1ccc(N2CCOCC2)cc1 | 4.5µM* | 7.6µM* | 13µM* | 4µM* | 16µM* | -8%
SMILES | Rab9 promoter act | FLuc counter | SMN2 splice up | NPC1 promoter act | ELG1 genotox | Luc counter
COc1ccc(N2CCN(C(=O)C3CCN(S(=O)(=O)c4cnc[nH]4)CC3)CC2)cc1 | . | -3% | -3% | . | . | .
CN(C)c1ccc(/C=C/c2ccc3ccccc3n2)cc1 | ? | 0.067µM* | . | -18% | ? | .
N#Cc1c(NC(=O)CSc2ncn[nH]2)sc2c1CCCCC2 | -25% | 7.6µM* | -74% | -18% | -14% | 1%
COc1ccc(-c2nc3ccccc3s2)cc1NC(C)=O | 2.2µM* | 6.7µM* | 11µM* | 2.5µM* | 16µM* | -2%
O=C(Nc1cnn(C23CC4CC(CC(C4)C2)C3)c1)c1cnn2cccnc12 | 0.45µM* | 2.1µM* | . | 0.56µM* | ? | 1%
O=C(OCC(=O)c1ccccc1Br)c1ccncc1 | -3% | 11µM* | 4% | 0% | -7% | -7%
CCc1ccc(NC(=O)c2sc(-n3nc(C)c(Cc4ccc(OC)cc4)c3C)nc2C)cc1 | . | -11% | . | . | . | .
O=C(COc1ccc(Br)cc1)Nc1ccncc1 | 1% | ? | 8% | -3% | 0% | 0%
COc1cc(/C=C/C(=O)Nc2ccc3[nH]c(=O)[nH]c3c2)cc(OC)c1OC | 0% | ? | 23% | 3% | 11% | 2%
O=C(N/N=C/c1ccccn1)c1ccc([N+](=O)[O-])cc1Cl | 2% | 19µM* | . | -5% | 2% | .
CCN1C(=O)c2cccc3c(S(=O)(=O)Nc4ccccn4)ccc1c23 | -3% | 0% | ? | -5% | 21µM* | 2%
Cc1coc2c(C)c3oc(=O)c(CCC(=O)N4CCCCC4)c(C)c3cc12 | . | -13% | -8% | . | . | .
COc1cccc2cc(C(=O)NCCc3c(C)[nH]c4ccc(F)cc34)c(=O)oc12 | . | 6% | 4% | . | . | .
Cn1c(C(=O)NCc2ccc(F)cc2)cc2cc(S(=O)(=O)N3CCCCC3)ccc21 | . | -1% | . | . | . | .
O=C(c1ccc2c(c1)CCN2S(=O)(=O)c1ccc(Cl)cc1)N1CCN(c2ccc(F)cc2)CC1 | . | 1% | -50% | . | . | .
O=C(O)c1cc(OCc2ccccc2)cc(OCc2ccccc2)c1 | -8% | 1% | . | -1% | -6% | .
Cc1ccc(N=Cc2c(O)c3ccccc3oc2=O)cc1F | 14% | 1.7µM* | . | -2% | -1% | .
Cc1ccc(-c2cc(C(=O)Nc3nccs3)c3ccccc3n2)c(C)c1 | -3% | -6% | -43% | -3% | -4% | 0%
C=C(C(=O)OCC)C(=O)c1ccccc1 | . | . | 10% | . | . | 1%
CCCc1cc(=O)[nH]c2nnc(SCC(=O)Nc3cccc(C)c3)n12 | . | -2% | . | . | . | .
COc1ccc(/C=C2\SC(=O)N(CC(=O)NCCCn3ccnc3)C2=O)cc1 | 29% | 9.5µM* | . | 27% | 13% | .
Fc1ccc(N/N=C/c2ccc(N3CCOCC3)cc2)c(F)c1 | 2µM* | 12µM* | 11µM* | 2.5µM* | ? | -2%
CCOC(=O)Cn1nc(/C=C/c2ccc(C)cc2)ccc1=O | 1% | ? | 0% | 4% | -1% | 2%
CC(C)CN1C(=O)c2ccc(NC(=O)c3ccccc3F)cc2C1=O | ? | 12µM* | 11% | 29% | ? | -4%
O=C(Cn1nc(C(F)(F)F)c2c1CCCC2)Nc1ccc(Br)cc1 | . | -10% | . | . | . | .
CC1=C(C(=O)N2CCCCC2)C(c2ccc(Cl)cc2)n2c(nc3ccccc32)N1 (stereo unspecified) | . | 1% | 2% | . | . | .
Clc1ccc(CN2CCc3nc(Nc4ccc5c(c4)OCCO5)ncc3C2)cc1 | . | -20% | . | . | . | .
